Myeloid diff MLP: compounds promoting myeloid differentiation; 360,000 compounds, 1% hits; ER-HoxA9 myeloid progenitors, lysozyme-GFP differentiation, flow cytometry; AID 624256; calls only at 10 µM;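 active means normalized GFP-positive differentiation at or above the plate's own cutoff, the solvent-only control mean plus 3 SD; inconclusive means no clear call, values can overlap the other calls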;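 further: cells exposed to compound for four days before flow analysis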
DAGLB inh: blocks human DAGLB lipase activity. 340,000 compounds, 0.059% hits. AID 504411. inhibition, % at 5.17 µM. HEK293T DAGLB membrane lysate, EnzChek fluorogenic substrate. Q8NCG7; in the data active means inhibition above about 34%
Cardio protect: modulators protecting cardiomyocytes from myocardial damage; H9c2 cardiomyocytes, H2O2 injury protection, ATPLite, 2 h; protection from H2O2 cell death, % at 20 µM; 360,000 compounds, 0.63% hits;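 active means compounds giving at least 50% protection of heart cells from peroxide-induced death in the single-dose screen, raw or plate-pattern-corrected value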
ABHD5 PLIN5 PPI: inhibitors of human ABHD5-perilipin-5 interaction; AID 602281; Split G. princeps luciferase complementation, luminescence, 4 h; inhibition, % at 4 µM; 360,000 compounds, 0.78% hits; Q00G26+Q8WTS1;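 active means inhibition above the mean inhibition across every tested compound plus 3 SD, cut at about 22% in these data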
sPLA2-III inh: Blocks human group III sPLA2 activity. AID 743126. Q9NZ20. inhibition, % at 12.2 µM. QFRET BODIPY PC-A2 liposome hydrolysis, fluorescence. 370,000 compounds, 0.56% hits;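 active means inhibition above mean plus 3 SD of compounds lying within the high and low control bounds, cut at about 19% in these data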
Rtt109 Vps75: C. albicans Rtt109 histone acetyltransferase inhibition; Q5AAJ8; purified Rtt109/Vps75, ThioGlo CoA-SH fluorescence, 4 h; inhibition, % at 34.9 µM; 330,000 compounds, 0.16% hits; AID 540336;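 active means inhibition of at least 50% in every replicate; inconclusive means best replicate reaches 50% inhibition but some replicates fall short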
Target sequence (Q5AAJ8 whole entry, looked up): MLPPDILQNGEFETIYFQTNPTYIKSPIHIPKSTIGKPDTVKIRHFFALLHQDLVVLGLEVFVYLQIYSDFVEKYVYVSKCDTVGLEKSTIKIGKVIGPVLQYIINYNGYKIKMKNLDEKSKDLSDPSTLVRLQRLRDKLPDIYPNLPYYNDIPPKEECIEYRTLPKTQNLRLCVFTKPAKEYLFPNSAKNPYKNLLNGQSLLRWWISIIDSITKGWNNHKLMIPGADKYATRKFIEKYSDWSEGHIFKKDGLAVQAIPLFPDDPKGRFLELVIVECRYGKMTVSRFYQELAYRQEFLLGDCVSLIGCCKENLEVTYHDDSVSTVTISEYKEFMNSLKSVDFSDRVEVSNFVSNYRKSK
ABHD5-PLIN5 conf: ABHD5-PLIN5 interaction inhibition, confirmed | shares compounds with ABHD5 PLIN5 PPI | biochemical ABHD5-PLIN5 interaction, luminescence | AID 651612 | 2,200 compounds, 67% hits | inhibition, % at 4 µM; in the data active means inhibition above about 23%
HNF4 split-luc: active in HNF4 split-luciferase counter-screen for ABHD5-PLIN5 inhibitors | HNF4 dimerization, luminescence, biochemical | 2,200 compounds, 77% hits | inhibition, % at 4 µM | shares compounds with ABHD5 PLIN5 PPI;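 active means mean inhibition across replicate wells exceeding the computed hit threshold, cut at about 13% in these data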;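 further: light from luciferase halves that rejoin when HNF4 fusion proteins dimerize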
Of the large screens only hits and unclear results are named; the others gave an inactive call (follow-up assays come after a bar, where shown). Rows were chosen to be rich in hits. Some 2.9% of all compounds tested hit in one or more screens of this group.

N#CC(C(=O)NCCc1ccccc1)c1nc2ccccc2nc1N1CCCCC1 (stereo unspecified)	none
CN(C)CCOC1(Cc2ccc(F)cc2)CCC(C(C)(C)C)CC1 (stereo unspecified)	ABHD5 PLIN5 PPI 25 | ABHD5-PLIN5 conf 33 | HNF4 split-luc inactive
COc1ccccc1Cc1c(-c2ccco2)nc2ccc(C)cn12	ABHD5 PLIN5 PPI 55.7 (no result: DAGLB inh, Rtt109 Vps75) | ABHD5-PLIN5 conf 27.1 | HNF4 split-luc 48.0
CC(=O)c1ccc2noc(-c3ccc(C)cc3)c2c1	ABHD5 PLIN5 PPI 29.0 | ABHD5-PLIN5 conf inactive | HNF4 split-luc 22.0
CC1=C(C)CS(=O)N(c2ccc(S(N)(=O)=O)cc2)C1 (stereo unspecified)	ABHD5 PLIN5 PPI 33.6 | ABHD5-PLIN5 conf 65.7 | HNF4 split-luc 89.4
CCc1noc(C)c1C(=O)OCC(=O)Nc1ccccc1SC	none
COC(=O)c1cc(=O)n(Cc2ccco2)c(=Nc2ccc(F)cc2)s1	ABHD5 PLIN5 PPI 31 (no result: sPLA2-III inh) | ABHD5-PLIN5 conf 65 | HNF4 split-luc 44
O=[N+]([O-])c1ccc2c(c1)[nH]c(=S)n2-c1ccccc1	none (no result: Rtt109 Vps75)
Cc1ccc(-c2ccc(CCC(=O)O)o2)cc1	ABHD5 PLIN5 PPI 28.5 | ABHD5-PLIN5 conf inactive | HNF4 split-luc 43.9
Cc1cc(C)c2c(=O)n(CC(=O)Nc3ccc(Cl)cc3)sc2n1	ABHD5 PLIN5 PPI 76 (no result: Rtt109 Vps75) | ABHD5-PLIN5 conf 41 | HNF4 split-luc 108
CCCCN(CCCC)c1nc2ccccc2nc1C(C#N)C(=O)NCCCOC (stereo unspecified)	none
Cc1ccc(C(=O)/C=C/c2ccc(F)cc2)o1	ABHD5 PLIN5 PPI 42.1 | ABHD5-PLIN5 conf 62.0 | HNF4 split-luc 46.8
O=C1C2C(C(=O)N1/N=C/c1cc(Br)cc([N+](=O)[O-])c1O)C1C=CC2C12CC2 (stereo unspecified)	none
Cc1ccc2nc(N(CCCN(C)C)C(=O)c3ccc(Br)s3)sc2c1	ABHD5 PLIN5 PPI 30.0 | ABHD5-PLIN5 conf inactive | HNF4 split-luc inactive
CC(=O)N1c2ccc(S(=O)(=O)NCCC(=O)NC3CCCC(C)C3C)cc2CC1C (stereo unspecified)	none
CC(C)c1ccc(Nc2c([N+](=O)[O-])c(=O)n(C)c3ccccc23)cc1	none
CCCc1cc(CN2CCOCC2)c(O)c(CN2CCOCC2)c1O	ABHD5 PLIN5 PPI 25 | ABHD5-PLIN5 conf 63 | HNF4 split-luc 100
C[C@H]1CN=C(Nc2ccccc2)N1CCCC1CCCCC1	none
O=C(NCc1ccc2c(c1)OCO2)c1nc(S(=O)(=O)Cc2ccccc2)ncc1Cl	ABHD5 PLIN5 PPI 54 | ABHD5-PLIN5 conf 87 | HNF4 split-luc 106
CCCN(CC1CC1)C(=S)NC(=O)c1cc(Br)ccc1Cl	ABHD5 PLIN5 PPI 24 | ABHD5-PLIN5 conf inactive | HNF4 split-luc inactive
COc1cccc(NC(=O)CSc2nnc(CN3CCOCC3)n2C)c1	none
CCOC(=O)c1nn(-c2ccccc2)c(=O)c2c(N)scc12	ABHD5 PLIN5 PPI 25.3 | ABHD5-PLIN5 conf inactive | HNF4 split-luc 95.2
Cc1ccccc1NC(=O)Nc1c(C)n(C)n(-c2ccccc2)c1=O	none
CCOC(=O)COc1ccc(Br)cc1/C=C/c1[nH]c(=O)[nH]c(=O)c1[N+](=O)[O-]	ABHD5 PLIN5 PPI 65.1 | ABHD5-PLIN5 conf 75.7 | HNF4 split-luc 85.3
O=[N+]([O-])c1ccccc1OCC(O)CN1CCN(CC(O)COc2ccccc2[N+](=O)[O-])CC1 (stereo unspecified)	none
O=C(CSc1nc(=O)n(CCCN2CCOCC2)c2c1CCC2)Nc1ccc(F)cc1F	none
Cc1[nH]nc(C(F)(F)F)c1N=NN1CCOCC1	ABHD5 PLIN5 PPI 49.6 (no result: Myeloid diff MLP) | ABHD5-PLIN5 conf 41.0 | HNF4 split-luc 75.5
CC(C)NC(=O)c1cc(-c2ccco2)nn1-c1ccc(Cl)cc1	ABHD5 PLIN5 PPI 36.1 | ABHD5-PLIN5 conf 42.0 | HNF4 split-luc 59.3
CCn1c2ccccc2c2cc(NC(=O)CSc3nnc(-c4cccc(C)c4)o3)ccc21	none
CCCCCNC(=O)C(c1ccc(C(F)(F)F)cc1)n1c(=O)c(-c2ccco2)nc2ccccc21 (stereo unspecified)	ABHD5 PLIN5 PPI 83.0 (no result: DAGLB inh, Cardio protect, Rtt109 Vps75) | ABHD5-PLIN5 conf 46.6 | HNF4 split-luc inactive
CC(NC(=O)/C(C#N)=C/c1ccc(C(=O)O)cc1)c1ccccc1 (stereo unspecified)	ABHD5 PLIN5 PPI 23.9 | ABHD5-PLIN5 conf 46.9 | HNF4 split-luc 30.3
CC(C)C[C@H]1CNC(=S)N1C[C@H]1CCCN1C[C@H](CC(C)C)N1C[C@H](Cc2ccc(O)cc2)N(CCc2ccccc2)C1=S	ABHD5 PLIN5 PPI 26.1 (no result: DAGLB inh, Rtt109 Vps75) | ABHD5-PLIN5 conf inactive | HNF4 split-luc inactive
Cc1ccc(C(=O)NNc2cc(=O)n(C)c(=O)n2C)cc1C	none
S=c1[nH]nc(-c2ccncc2)n1Cc1ccco1	none
O=C(C=Cc1ccc2c(c1)OCO2)c1ccccc1	none
O=C(NCc1ccco1)c1cnn2c(C(F)(F)F)cc(-c3cccs3)nc12	Cardio protect 64.6, ABHD5 PLIN5 PPI 24.0 | ABHD5-PLIN5 conf 24.7 | HNF4 split-luc 46.7
COc1ccccc1CNC(=O)C(CCSC)NS(=O)(=O)c1ccc2c(c1)oc(=O)n2C (stereo unspecified)	none
Cc1cccc2sc(NC(=O)c3cccc(S(=O)(=O)N4CCc5ccccc54)c3)nc12	none
COc1ccccc1Cc1c(-c2ccco2)nc2c(C)cc(Br)cn12	ABHD5 PLIN5 PPI 57.9 (no result: Myeloid diff MLP, DAGLB inh, sPLA2-III inh, Rtt109 Vps75) | ABHD5-PLIN5 conf 35.8 | HNF4 split-luc 40.4
O=C(CCc1nc2ccccc2c(=O)[nH]1)Nc1cc(Cl)ccc1N1CCCC1	none
Cc1ccc2nc3n(c(=O)c2c1)-c1cc(Cl)ccc1C(=O)NC3Cc1ccc(O)cc1 (stereo unspecified)	none (no result: Myeloid diff MLP, DAGLB inh, Cardio protect, ABHD5 PLIN5 PPI, Rtt109 Vps75)
C=CCOc1ccc(C(=O)/C=C2/C(=O)Nc3ccccc32)cc1	Myeloid diff MLP inconclusive, ABHD5 PLIN5 PPI 67.2 | ABHD5-PLIN5 conf 71.8 | HNF4 split-luc 67.5
N#Cc1ccc(/C=C/C(=O)c2cccnc2)cc1	Myeloid diff MLP inconclusive, ABHD5 PLIN5 PPI 81.8 | ABHD5-PLIN5 conf 92.2 | HNF4 split-luc 95.8
CC(C)(C)NC(=O)C(c1ccc(-c2ccccc2)cc1)n1c(=O)c(-c2ccco2)nc2ccccc21 (stereo unspecified)	ABHD5 PLIN5 PPI 72.9 (no result: DAGLB inh, Cardio protect, Rtt109 Vps75) | ABHD5-PLIN5 conf 93.8 | HNF4 split-luc 28.2
CCCOc1ccc(/C=C/c2[nH]c(=O)[nH]c(=O)c2[N+](=O)[O-])cc1OCC	none
CC(=O)c1ccc(OCc2nnn(CC(=O)NS(=O)(=O)Cc3ccccc3)c2-c2ccccc2)cc1	none (no result: DAGLB inh, Rtt109 Vps75)
C#CCOCCOCCOCCNc1nc(N2CCN(C(=O)CCCCCCCCCCNC(=O)[C@H]([C@@H](C)CC)n3cc(CCCCCN)nn3)CC2)nc(N2CCN(C(=O)CCCCCCCCCCNC(=O)[C@H](CCCCN)n3cc(CCCC(=O)O)nn3)CC2)n1	ABHD5 PLIN5 PPI 39.5 (no result: sPLA2-III inh) | ABHD5-PLIN5 conf inactive | HNF4 split-luc inactive
CCOC(=O)C1=C(C)NC2=C(C(=O)C(C(=O)OCC)C(c3ccco3)C2)C1c1ccccn1 (stereo unspecified)	ABHD5 PLIN5 PPI 42.1 | ABHD5-PLIN5 conf inactive | HNF4 split-luc 16.7
